Data as given in PubChem BioAssay (Tox21).
Records with an inconclusive call do not appear. Activity calls are given as the source filed them. Unless noted, the call rests on the fitted dose curve; in most records, active means well fitted curve in the direction sought with a large enough effect in the repeat runs; inconclusive means weak or mixed curves; inactive means no such curve, though single readings can be large; an effect the other way counts as inactive or inconclusive.

How the values were obtained:
[1] = qHTS assay to identify small molecule agonists of the peroxisome proliferator-activated receptor delta (PPARd) signaling pathway - cell viability counter screen (AID 743211); further: nearly all actives have a fitted effect of over 55% in size
Procedure, shortened: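 qHTS cell viability: PPARd-bla HEK293H; 17 h cpd, 37C; CellTiter-Glo, luminescence at 30 min RT.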

[2] = biological target: Peroxisome proliferator-activated receptor delta (Homo sapiens) (UniProt Q03181); test: qHTS assay to identify small molecule agonists of the peroxisome proliferator-activated receptor delta (PPARd) signaling pathway (AID 743212; calls by dose curve)
Procedure, shortened: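 A PPARd-bla HEK293H line with beta-lactamase under an Upstream Activator Sequence is treated with compounds at 37 C. Substrate loading for 2 h at room temperature precedes the fluorescence measurement.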

[3] = qHTS assay to identify small molecule antagonists of the peroxisome proliferator-activated receptor delta (PPARd) signaling pathway - cell viability counter screen (AID 743213); further: nearly all actives have a fitted effect of over 50% in size
Procedure, shortened: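 In this counter screen, HEK293H cells carrying a UAS-beta-lactamase reporter are co-treated with test compounds and 300 nM L165041 (final) for 17 h at 37 C; cell viability is quantified by CellTiter-Glo luminescence.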

[4] = biological target: Peroxisome proliferator-activated receptor delta (Homo sapiens) (UniProt Q03181); test: qHTS assay to identify small molecule antagonists of the peroxisome proliferator-activated receptor delta (PPARd) signaling pathway (AID 743215; active means well fitted inhibition curve with a large enough effect in the signal ratio in the repeat runs, not every such curve was filed as active; the % refers to the signal ratio;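 further: cells stimulated with agonist L165041 at 300 nM final during compound exposure; series mostly up to about 62 µM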)
Procedure, shortened: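 With L165041 present at 300 nM final, compounds were incubated 17 h at 37 C on PPARd UAS-bla HEK293H cells. A FRET-based beta-lactamase substrate was then applied for 2 h at room temperature and fluorescence intensity recorded.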

[5] = qHTS assay to identify small molecule agonists of the farnesoid-X-receptor (FXR) signaling pathway - cell viability counter screen (AID 743218); further: nearly all actives have a fitted effect of over 45% in size
Procedure, shortened: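 After 16 h at 37 C with test compounds, FXR-bla HEK 293T cells were given LiveBLAzer B/G substrate for 2 h at RT and then CellTiter-Glo; luminescence was taken after 30 min.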

[6] = qHTS assay to identify small molecule antagonists of the farnesoid-X-receptor (FXR) signaling pathway - cell viability counter screen (AID 743221; active means well fitted cell-killing curve with a large enough effect in the repeat runs, not every such curve was filed as active; further: nearly all actives have a fitted effect of over 50% in size)
Procedure, shortened: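 After a 5 h settling period, FXR-bla HEK 293T cells receive compound and chenodeoxycholic acid (50 uM final) and incubate 16 h at 37 C; CellTiter-Glo luminescence, read after 30 min at room temperature, reports cell viability.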

[7] = biological target: Vitamin D3 receptor (Homo sapiens) (UniProt P11473); test: qHTS assay to identify small molecule agonists of the vitamin D receptor (VDR) signaling pathway (AID 743222; calls by dose curve)
Procedure, shortened: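 VDR-bla cells were seeded, left 4 h, treated with compounds in DMSO for 16 h, incubated 2 h at RT with B/G FRET substrate, and read for fluorescence.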

[8] = biological target: Vitamin D3 receptor (Homo sapiens) (UniProt P11473); test: qHTS assay to identify small molecule antagonists of the vitamin D receptor (VDR) signaling pathway (AID 743223; active means well fitted inhibition curve with a large enough effect in the signal ratio in the repeat runs, not every such curve was filed as active; the % refers to the signal ratio)
Procedure, shortened: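 Reporter line VDR-bla; stimulus 1alpha,25-(OH)2 vitamin D3, 3 nM final; compound co-addition, 16 h 37C/5% CO2; LiveBLAzer B/G substrate 2 h RT; fluorescence intensity.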

[9] = biological target: Bile acid receptor (Homo sapiens) (UniProt Q96RI1); test: qHTS assay to identify small molecule antagonists of the farnesoid-X-receptor (FXR) signaling pathway (AID 743217; active means well fitted inhibition curve with a large enough effect in the signal ratio in the repeat runs, not every such curve was filed as active; the % refers to the signal ratio)
Procedure, shortened: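 In this cell-based antagonist screen, inhibition of CDCA-driven (50 uM final) UAS-beta-lactamase expression in HEK 293T cells was measured by FRET fluorescence following 16 h compound exposure at 37 °C.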

[10] = biological target: Bile acid receptor (Homo sapiens) (UniProt Q96RI1); test: qHTS assay to identify small molecule agonists of the farnesoid-X-receptor (FXR) signaling pathway (AID 743220; active means well fitted activation curve with a large enough effect in the signal ratio in the repeat runs, not every such curve was filed as active; the % refers to the signal ratio)
Procedure, shortened: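 Beta-lactamase reporter under UAS control in GeneBLAzer FXR HEK 293T cells (5000/well) measured with LiveBLAzer FRET substrate after 2 h at room temperature. Compound exposure lasted 16 h at 37C.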

Measured: Potency

Vitamin D3 receptor (Homo sapiens), sequence (P11473 whole entry, looked up): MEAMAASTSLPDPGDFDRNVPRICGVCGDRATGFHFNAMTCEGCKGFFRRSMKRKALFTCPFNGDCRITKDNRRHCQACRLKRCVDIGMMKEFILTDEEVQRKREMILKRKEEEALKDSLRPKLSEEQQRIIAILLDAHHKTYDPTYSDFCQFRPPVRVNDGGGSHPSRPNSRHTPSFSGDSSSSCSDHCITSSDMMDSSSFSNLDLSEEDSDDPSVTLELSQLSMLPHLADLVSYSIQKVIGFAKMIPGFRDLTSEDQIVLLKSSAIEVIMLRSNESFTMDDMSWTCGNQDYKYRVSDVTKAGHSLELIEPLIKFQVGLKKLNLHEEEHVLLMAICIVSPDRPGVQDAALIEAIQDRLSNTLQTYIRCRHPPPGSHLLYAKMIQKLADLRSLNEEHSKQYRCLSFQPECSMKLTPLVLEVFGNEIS
Bile acid receptor (Homo sapiens), sequence (Q96RI1 whole entry, looked up): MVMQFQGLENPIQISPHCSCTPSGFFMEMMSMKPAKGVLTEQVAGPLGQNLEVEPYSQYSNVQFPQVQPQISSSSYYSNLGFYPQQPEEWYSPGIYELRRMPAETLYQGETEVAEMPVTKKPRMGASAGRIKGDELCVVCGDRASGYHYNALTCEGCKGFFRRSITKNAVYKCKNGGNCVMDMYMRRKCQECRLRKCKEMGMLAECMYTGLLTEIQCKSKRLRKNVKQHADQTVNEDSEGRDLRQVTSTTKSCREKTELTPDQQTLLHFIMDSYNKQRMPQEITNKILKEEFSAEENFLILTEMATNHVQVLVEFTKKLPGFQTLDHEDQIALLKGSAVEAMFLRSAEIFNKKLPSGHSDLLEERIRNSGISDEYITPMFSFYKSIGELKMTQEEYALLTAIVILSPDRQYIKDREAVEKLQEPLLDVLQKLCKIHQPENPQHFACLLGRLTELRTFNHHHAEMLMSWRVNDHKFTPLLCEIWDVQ
Peroxisome proliferator-activated receptor delta (Homo sapiens), sequence (Q03181 whole entry, looked up): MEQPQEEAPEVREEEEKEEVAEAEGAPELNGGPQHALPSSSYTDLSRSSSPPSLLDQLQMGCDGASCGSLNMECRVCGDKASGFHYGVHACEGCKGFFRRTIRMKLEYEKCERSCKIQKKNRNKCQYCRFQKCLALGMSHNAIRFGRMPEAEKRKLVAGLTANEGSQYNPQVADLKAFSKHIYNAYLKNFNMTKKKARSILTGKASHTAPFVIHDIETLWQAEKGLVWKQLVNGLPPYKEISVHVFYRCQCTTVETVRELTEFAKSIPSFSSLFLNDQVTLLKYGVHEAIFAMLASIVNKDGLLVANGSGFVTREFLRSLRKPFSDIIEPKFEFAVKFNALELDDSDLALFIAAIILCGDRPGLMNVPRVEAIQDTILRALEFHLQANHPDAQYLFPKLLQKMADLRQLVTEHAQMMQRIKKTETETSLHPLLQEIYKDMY

O=S(=O)(O)c1ccc2cc(O)c(S(=O)(=O)O)cc2c1
not listed: [9] | [10]
inactive: all other assays above

COc1ccc(C2CNC(=O)C2)cc1OC1CCCC1 (stereo not drawn)
not listed: [9] | [10]
inactive: all other assays above

C=C(C)C(=O)OCC(C)(C)COC(=O)C(=C)C
inactive: [1] | [2] | [3] | [4] | [5] | [6]

CC(C)=CCOC(=O)c1ccccc1
inactive: [1] | [2] | [3] | [4] | [5] | [6]

Cc1ccccc1OCC(O)CO (stereo not drawn)
inactive: [1] | [2] | [3] | [4] | [5] | [6]

COP(=O)(OC)OC(c1ccc(Cl)cc1)P(=O)(OC)OC (stereo not drawn)
not listed: [9] | [10]
inactive: all other assays above

COC(=O)c1ccccc1C(=O)c1ccc(OCCN2CCCCC2)cc1
not listed: [5]
inactive: all other assays above

COc1cc(NS(=O)(=O)c2ccc(N)cc2)nc(OC)n1
not listed: [8] | [9] | [10]
inactive: all other assays above

CC[C@H](C)C(=O)O[C@H]1C[C@H](O)C=C2C=C[C@H](C)[C@H](CC[C@@H](O)C[C@@H](O)CC(=O)O)[C@H]21
inactive: [1] | [2] | [3] | [4] | [5] | [6]

O=C(c1ccc(O)cc1)c1ccc(O)c(O)c1O
not listed: [5] | [6]
inactive: all other assays above

COc1nccnc1NS(=O)(=O)c1ccc(N)cc1
not listed: [5]
inactive: all other assays above

N[C@@H](CCC(=O)Nc1ccc([N+](=O)[O-])cc1)C(=O)O
not listed: [5] | [7]
inactive: all other assays above

Nc1ncnc(Nc2ccccc2)n1
not listed: [9] | [10]
inactive: all other assays above

Cc1cc2cc3c(C)cc(=O)oc3c(C)c2o1
not listed: [8] | [9] | [10]
inactive: all other assays above

CC1COc2ccccc2N1 (stereo not drawn)
not listed: [8] | [9] | [10]
inactive: all other assays above

O=C(Nc1ccc(Cl)c(Cl)c1)C1CC1
inactive: [1] | [2] | [3] | [4] | [5] | [6]

CCOC(=O)[C@H](CCc1ccccc1)N[C@@H](C)C(=O)N1C(=O)N(C)C[C@H]1C(=O)O
inactive: [1] | [2] | [3] | [4] | [5] | [6]

CCCCCCCCCC(C)=O
not listed: [9] | [10]
inactive: all other assays above

COc1cc(C(=S)N2CCOCC2)cc(OC)c1OC
not listed: [5] | [7]
inactive: all other assays above

Cc1cc(NC(=O)C2=C(O)c3ccccc3S(=O)(=O)N2C)no1
inactive: [1] | [2] | [3] | [4] | [6]

CC1(C)S[C@@H]2[C@H](N=CN3CCCCCC3)C(=O)N2[C@H]1C(=O)O
not listed: [9] | [10]
inactive: all other assays above

ClCCCl
not listed: [5] | [9] | [10]
inactive: all other assays above

CCc1ccc(C=O)cc1
not listed: [5] | [9] | [10]
inactive: all other assays above

CCC(C=O)CC
not listed: [4]
inactive: all other assays above

CCCCNC1CC(C)(C)NC(C)(C)C1
not listed: [5] | [9] | [10]
inactive: all other assays above

O=C(O)Cc1ccc(Cl)cc1Cl
not listed: [7] | [9] | [10]
inactive: all other assays above

CN=C(NC#N)Nc1ccc(C2=NNC(=O)CC2C)cc1 (stereo not drawn)
not listed: [9] | [10]
inactive: all other assays above

C=Cc1ccccn1
not listed: [9] | [10]
inactive: all other assays above

COCCc1ccc(OCC2CO2)cc1 (stereo not drawn)
not listed: [7] | [9] | [10]
inactive: all other assays above

CC(=O)c1ccc2c(c1)Cc1ccccc1-2
not listed: [4] | [8]
inactive: all other assays above

Cc1ccc2c(c1)OCC(=O)CO2
not listed: [4] | [8]
inactive: all other assays above
